# Source: PubChem BioAssay AID837 (The Scripps Research Institute Molecular Screening Center, 2007)
# Activity calls are given as the source filed them.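 The calls were made as follows: active = relative FRET score above 0.01, or acceptor fluorescence over 30% below the sample-well median; inactive = the rest.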
# Molecular target: Protein Rev (Human immunodeficiency virus type 1 group M subtype B (isolate WMJ22)) (UniProt P05866)
# Test: HIV-1 Rev-RRE binding inhibitors, retest, confirmation, biochemical, FRET, acceptor and relative FRET calls (AID 837);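 also: relative FRET combines rise in Cy5 acceptor with fall in fluorescein donor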
# Conditions: Fl-Rev peptide / Cy5-RRE RNA FRET, 1536-well; at 8 µM
# Sequence of Protein Rev (Human immunodeficiency virus type 1 group M subtype B (isolate WMJ22)) (P05866 whole entry, looked up): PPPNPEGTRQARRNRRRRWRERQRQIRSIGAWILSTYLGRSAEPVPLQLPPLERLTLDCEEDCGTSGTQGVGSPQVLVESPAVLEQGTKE
row,SMILES,outcome
1,OC(COc1ccc2cc(Br)ccc2c1)CN1CCCC1 (stereo not given),inactive
2,Cc1nc(Nc2ccc(F)cc2)[nH]c(=O)c1CCC(C)C,inactive
3,CCN1CCCC1CNC(=O)c1c(O)c2c([nH]c1=O)CCCC2 (stereo not given),inactive
4,COc1cccc(Nc2nc(NCC3CCCO3)c3ccccc3n2)c1 (stereo not given),inactive
5,CN1CCN(Cc2cccc(Oc3ccc(Cl)cc3)c2)CC1,inactive
6,CCN(CC)CCCNC(=O)c1cc(-c2ccc(Cl)cc2)on1,inactive
7,O=c1[nH]c2cc(Br)cnc2nc1/C=C(\O)c1ccc(F)cc1,inactive
8,CCOc1ccc2nc3ccc4[nH]onc4c3c2c1,inactive
9,CCc1ccc2nc3nc(C)cc(C)c3c(N)c2c1,active
10,Cc1cc(-c2nc3c4c5c(sc4[nH]c(=O)n3n2)CCC5)c(C)o1,inactive
11,CCCN1C2=NCCN2c2cc(C)c(C)cc21,inactive
12,CCCN(N=Nc1cccc([N+](=O)[O-])c1)c1cccc([N+](=O)[O-])c1,inactive
13,CN=C1c2cc3cc(OC)ccc3n2CCN1Cc1ccccc1,inactive
14,Cc1ccc(Nc2nc(N)nc(CSc3nnnn3-c3ccccc3)n2)cc1,inactive
15,Cc1ccc(C2NC(=O)c3c(sc4c3CCN(C)C4)N2)s1 (stereo not given),inactive
16,CN(C)CCCNC(=O)c1ccc(-c2nc(-c3ccc(Cl)cc3)cs2)cc1,inactive
17,CC1CC(c2ccccc2)n2nc(NC(=O)c3cccs3)nc2N1 (stereo not given),inactive
18,C[n+]1c2n(c3ccccc31)N=C(c1ccc(Cl)cc1)CS2,active
19,Cc1cc(Cl)c(OCCCNCc2ccccc2)c(Br)c1,inactive
20,CCCCOc1ccc(NC2=NC3(CCCCC3)N=C(N)N2)cc1,inactive

row,SMILES,outcome
1,CC(=O)c1ccc(NC(=O)c2ccc3nc(-c4ccco4)c(-c4ccco4)nc3c2)cc1,inactive
2,O=C(c1cccc(F)c1)N1CCN(c2cccc(Cl)c2)CC1,inactive
3,O=C(Cn1cnc2ccccc2c1=O)N1CCOCC1,inactive
4,Nc1[nH]c(=S)[nH]c(=O)c1-c1ccccc1,inactive
5,O=C(N/N=C/c1ccc(F)cc1)c1cc(-c2ccco2)nc2ccccc12,active; quenches the donor
6,CC(C)(c1ccccc1)c1ccc(OCCCNCCO)cc1,inactive
7,N=c1n(CCO)c2ccccc2n1CCOc1ccccc1,inactive
8,COc1ccc2c3c(cccc13)NN=C2C,inactive
9,NCCCC(=O)N1c2ccccc2Sc2ccccc21,active
10,O=C(Nc1nccs1)c1ccc(-c2ccccc2Cl)o1,inactive
11,CCOC(=O)Cn1c(=N)n(Cc2ccccc2)c2ccccc21,inactive
12,CC[n+]1c(/C=C/Nc2ccccc2)oc2ccccc21,active; fluoresces like the donor
13,O=C(NCc1cccs1)c1cc2c(s1)CCCC2,inactive
14,OC(COCCC12CC3CC(CC(C3)C1)C2)CN1CCCCC1 (stereo not given),inactive
15,Nc1cccc2nc3ccccc3cc12,inactive
16,CC12Cc3ccc4ccccc4c3C=C1C[N+](C)(C)C2 (stereo not given),inactive
17,O=C(Nc1nccs1)c1cc2c(s1)-c1ccccc1OC2,inactive
18,CCOc1cc(-c2ccc(N)c(OCC)c2)ccc1N,active; fluoresces like the donor
19,NCCCCCc1nnc(SC/C=C/c2ccccc2)o1,inactive
20,CC1=NOC(=O)/C1=C/c1ccc(N(C)C)cc1,active; fluoresces like the donor
